According to PubChem BioAssay AID492992 (Johns Hopkins Ion Channel Center, 2010):
The campaign covered roughly 4,900 compounds. About 2,100 (43%) were called active.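 How the source made its calls: active means thallium signal inhibited by more than 5 SD of the compound-free buffer control wells, on both duplicate plates; inactive means the rest.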 So high a share suggests a set chosen from earlier hits. Only a sample is shown.

Target: Potassium channel subfamily K member 9 (Homo sapiens) (UniProt Q9NPC2)
Test: blockers of human TASK-3 (KCNK9) channel – HEK293 cells, thallium flux, duplicate, confirmation (AID 492992);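 on inhibition: 0% = assay buffer control wells without compound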
Conditions: FluxOR thallium flux fluorescence, at 10 µM; active compounds read high

Potassium channel subfamily K member 9 (Homo sapiens), sequence (Q9NPC2 whole entry, looked up): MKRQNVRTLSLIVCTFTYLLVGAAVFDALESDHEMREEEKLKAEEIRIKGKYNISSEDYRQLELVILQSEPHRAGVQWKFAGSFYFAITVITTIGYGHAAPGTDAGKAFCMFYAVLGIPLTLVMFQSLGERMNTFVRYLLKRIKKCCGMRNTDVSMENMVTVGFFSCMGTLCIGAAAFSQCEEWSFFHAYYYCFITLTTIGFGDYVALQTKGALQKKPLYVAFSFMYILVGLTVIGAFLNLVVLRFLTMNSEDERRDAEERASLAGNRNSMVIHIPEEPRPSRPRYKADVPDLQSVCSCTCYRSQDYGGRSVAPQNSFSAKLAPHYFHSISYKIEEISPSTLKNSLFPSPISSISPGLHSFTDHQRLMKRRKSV

Compound	inhibition
COc1ccc(/C=C2\CCc3ccccc3C2=O)c(OC)c1OC	inactive
CCCCC(=O)Nc1ccccc1N1CCN(c2ccc(F)cc2)CC1	69% (active)
COc1ccc(CCNc2ncnc3c2nnn3Cc2ccccc2)cc1	inactive
C[C@@]12C(=O)N(c3cccc(Br)c3)C(=O)N1[C@H](c1ccc(Cl)cc1)[C@@H]1C(=O)N(C3CCCCC3)C(=O)[C@@H]12	inactive
CC1CCN(C(=O)c2ccc(CSc3ccc(Cl)cc3)cc2)CC1	inactive
COc1cccc(-c2nn(C)c3sc(C(=O)N4CCN(c5ccccc5)CC4)cc23)c1	inactive
Cc1[nH][nH]c(=O)c1C(c1ccc(-c2ccc(Cl)cc2)o1)c1c(C)[nH][nH]c1=O	inactive
Cc1ccccc1N1CCN(Cc2nc(Cc3ccccc3F)no2)CC1	inactive
CCCCNC(=S)N/N=C1\CCCCc2ccccc21	inactive
CC1(C)CC(N2CCN(C(c3ccccc3)c3ccccc3)CC2)=CC(=[N+]2CCCCC2)C1	68% (active)
O=C(NCc1ccccc1)C1=C[C@@H](C2CCCCC2)C[C@@H](OCc2ccc(CO)cc2)O1	inactive
O=C(COC(=O)/C(=C/c1cccs1)c1cccs1)NCc1ccccc1Cl	29% (active)
CCN(C(=O)COc1ccc(C(=O)c2ccccc2)cc1)c1ccccc1	40% (active)
COc1ccc(C2CC(c3cccs3)=NN2c2ccccc2)cc1 (centres undefined)	50% (active)
FC(F)(F)c1cc(-c2ccco2)nc(NCc2ccc(Cl)cc2)n1	inactive
O=C(COC(=O)c1c2c(nc3ccccc13)CCCC2)c1ccc(Br)s1	inactive
Cc1ccc(C2=Nc3c(ccc4ccccc34)C(c3ccncc3)=NN2)cc1	68.5% (active)
COc1ccc(CCNC(=O)c2ccccc2OCc2ccccc2)cc1	64% (active)
CCOC(=O)c1c(NC(=O)CCCN2CCOCC2)sc2c1CC(C)(C)OC2	inactive
Brc1ccc(C2CC(c3ccccc3)=Nc3ccccc3N2)cc1 (centres undefined)	61.5% (active)
CCOC(=O)C(C)Sc1nc2ccccc2c(=O)n1CC1CCCCC1 (centres undefined)	40.5% (active)
CCOC(=O)CSc1nc2c(sc(=S)n2CCc2ccccc2)c(=O)n1Cc1ccco1	29.5% (active)
COc1cccc(-c2cnc(OC(C)(C)C)nc2OC(C)(C)C)c1	inactive
CSc1cccc(NC(=S)N(C(C)C)C(C)c2ccccn2)c1 (centres undefined)	66.5% (active)
Clc1ccc(Cl)c(Oc2ccc(Oc3nc(Cl)ccc3Cl)cc2)n1	inactive

Compound	inhibition
COc1ccccc1N1CCN(c2ncnc3sc(C)c(-c4ccccc4)c23)CC1	56% (active)
Cc1cc(Cl)ccc1C(=O)C1CCCN(C(=O)CCN2CCCO2)C1 (centres undefined)	inactive
CN(C)c1ccc(C(CNC(=O)c2ccc(F)cc2)c2c[nH]c3ccccc23)cc1 (centres undefined)	inactive
CCOc1cccc(OCCCOc2cccc3cccnc23)c1	inactive
Cc1cc(C)cc(NC(=O)CSCc2cnn(-c3ccccc3)c2-n2cccc2)c1	inactive
COc1ccc(OC)c(C(=O)c2coc3ccc(OC)cc23)c1	47% (active)
Cc1onc(-c2ccc(Cl)cc2)c1-c1ccnn1S(=O)(=O)c1ccc(Cl)cc1	inactive
Cc1ccccc1CSc1nnc(CCCCCNC(=O)OC(C)(C)C)o1	inactive
Cc1c(C(=O)Nc2ccccn2)oc2ccc(Br)cc12	36% (active)
COc1ccc(C(=O)Nc2ccccc2C(=O)N/N=C/c2ccccc2OC)cc1	36.5% (active)
Cc1ccc(S(=O)(=O)N2CCN(C(=O)COC(=O)c3c(C)cc(C)cc3C)CC2)c(C)c1	inactive
O=[N+]([O-])/C=C/c1ccc2c(ccn2Cc2ccccc2)c1	inactive
O=C1c2ccccc2S(=O)(=O)N1CC(O)Cn1c2ccccc2c2ccccc21 (centres undefined)	28% (active)
O=C(CSCc1ccc(Br)cc1)Nc1ccc(S(=O)(=O)N2CCCCCC2)cc1	inactive
CCc1cccc(C)c1N(C(=O)Cn1c(CO)nc2ccccc21)C(C)COC (centres undefined)	37.5% (active)
CCCC(=O)n1nc(NCc2ccc(OC)cc2)nc1NCc1ccc(OC)cc1	inactive
CC(C)N(C(=O)CSc1nc(COc2ccccc2)nc2ccccc12)C(C)C	76.5% (active)
CCCSc1nc(NCc2ccco2)c2c3c(sc2n1)COC(C)(CC)C3 (centres undefined)	40% (active)
CCCCCC(O)c1cccc(OCc2ccc3ccccc3n2)c1 (centres undefined)	74.5% (active)
Clc1ccc(CSc2nnc(/C=C/c3ccccc3)o2)c(Cl)c1	inactive
O=C(/C=C/NNC(=O)c1cccc(Br)c1)c1ccccc1	60% (active)
O=C(Cn1cc(C(=O)c2cccs2)c2ccccc21)NCc1cccs1	39% (active)
Fc1ccc(Cn2nnnc2C(c2cccs2)N2CCCCCC2)cc1 (centres undefined)	49% (active)
CC(C)(C)SCCSC1=CC(=O)CC(c2ccccc2)C1 (centres undefined)	inactive
CCN(CC)S(=O)(=O)c1ccc(N(C)Cc2ccc(C(F)(F)F)cc2)nc1	inactive

Compound	inhibition
COc1ccc2c(c1)C(c1cccs1)=NNC(c1cccnc1)=N2	43% (active)
CCCOc1ccc2c3c(c(=O)oc2c1OCCC)CCC3	66.5% (active)
O=C(OCC(=O)N(CCc1ccccc1)Cc1ccccc1)c1ccccc1[N+](=O)[O-]	58.5% (active)
Oc1ccc(/C=N/Nc2nc(-c3ccccc3F)nc3ccccc23)c(O)c1	inactive
O=S(=O)(c1ccc(F)cc1)N1CCN(Cc2ccccc2C(F)(F)F)CC1	inactive
COCCNc1cc(-c2ccccc2)nc2cc(-c3cccc(F)c3)nn12	53.5% (active)
O=C(CNCCC1=CCCCC1)Nc1ccccc1N1CCCCCC1	51.5% (active)
CCOc1ccc(OCc2ccc(C(=O)Nc3cccc(C)n3)o2)cc1	inactive
COc1ccccc1C(c1nnnn1C(C)(C)C)N1CCN(Cc2ccccc2)CC1 (centres undefined)	76% (active)
COc1cccc(-c2cc3nc4c(c(N5CCC6(CC5)OCCO6)n3n2)CCCC4)c1	inactive
CCOc1ccc2[nH]c(=O)c(CN(Cc3nnnn3CCc3ccccc3)CC3CCCO3)cc2c1 (centres undefined)	32% (active)
COc1cc(Cl)c(S(=O)(=O)N2CCN(Cc3ccc4c(c3)OCO4)CC2)cc1Cl	inactive
COC(=O)c1sc(-c2ccc(C(C)(C)C)cc2)cc1NC(=O)/C=C/C(=O)O	inactive
O=C(COc1ccc(Cl)cc1Cl)N/N=C/c1ccccn1	47% (active)
CCOC(=O)c1c(NC(=O)CSc2cn(CC)c3ccccc23)sc2c1CCC2	inactive
Cn1nc(-c2ccccc2)c(CSc2cccc(Cl)c2)c1Cl	34.5% (active)
Cc1[nH]c2ccccc2c1CCN(Cc1cccs1)C(=S)NC(C)(C)C	inactive
N#Cc1nc(Cc2cccc3ccccc23)oc1NCc1ccc2c(c1)OCO2	45% (active)
O=C1/C(=C/c2ccc(F)cc2)SC(=S)N1NS(=O)(=O)c1ccccc1	inactive
O=c1cc(CN2CCN(c3cccc(Cl)c3)CC2)c2cc3c(cc2o1)CCCC3	inactive
COc1ccccc1NC(=O)CSc1nc2sc(C)c(C)c2c(=O)n1Cc1ccco1	48.5% (active)
Cc1cc2ccccn2c1C(=O)c1cccc(F)c1	inactive
COc1ccc(NC(=O)CN(C)CC(=O)Nc2cccc(C(F)(F)F)c2)cc1	44.5% (active)
CCCCCn1c(=O)c(C(=O)OCC)c(Cl)c2ccccc21	45.5% (active)
Cc1ccc(NC(=O)c2cc([N+](=O)[O-])ccc2Cl)c(O)c1	58.5% (active)

Compound	inhibition
CCN(CC)C(=O)CC1(c2ccccc2OC)CCOC(C(C)C)C1 (centres undefined)	36.5% (active)
O=C(Nc1ccc(Oc2ccccc2)cc1)c1ccco1	50.5% (active)
Cc1ccccc1CSCCNC(=O)c1ccc(N(C)S(=O)(=O)c2ccccc2)cc1	inactive
Cc1cccc(NC(=O)c2sc3nc4c(c(-c5ccco5)c3c2N)CCC4)c1	58.5% (active)
CCC1=NN(C(=O)Cc2ccc([N+](=O)[O-])cc2)C(O)(c2ccc(Br)cc2)C1 (centres undefined)	65% (active)
CCCCN(CC)C(=O)C1CCCN(S(=O)(=O)c2cccc3nsnc23)C1 (centres undefined)	inactive
Cc1ccc(CN2CCN(/N=C/c3ccco3)CC2)c(C)c1	inactive
O=S(=O)(Nc1cccc(Oc2ccc(Cl)cc2)n1)c1ccc(F)cc1	inactive
COc1ccc(C(=O)C2CCCN(C(=O)c3cc(C)on3)C2)cc1F (centres undefined)	inactive
Cc1ccc(-c2csc(NCCc3nc4cc(Cl)c(Cl)cc4n3CCOCCO)n2)cc1	54% (active)
O=C(NCCc1ccccc1)c1ccc2c(c1)N(Cc1ccccc1)CCS2	inactive
COc1cccc2sc(NNC(=O)c3nc4ccccc4s3)nc12	inactive
O=C(Nc1cc(Cl)cc(Cl)c1)C(NCCCO)c1ccccc1 (centres undefined)	inactive
O=C(C[C@H]1C(=O)N(c2ccc(F)c(F)c2)C[C@@H]1Cc1ccccc1)Nc1ccccc1	39% (active)
Cc1csc(Nc2ccc(Cl)cc2)[n+]1-c1ccc(Cl)cc1	inactive
O=C(Cc1ccccc1)n1nc(-c2ccccc2)nc1NCc1ccco1	inactive
COC(=O)c1cccc(C(=O)N2CCCC(Nc3ccc4c(c3)OCCO4)C2)c1 (centres undefined)	inactive
O=C(Nc1ccc(Br)c2cccnc12)c1ccc(Cn2cc([N+](=O)[O-])cn2)o1	inactive
CCOC(=O)c1cc2sccc2n1Cc1ccc(C#N)cc1	65% (active)
CN(CCOc1ccccc1)C(=O)c1cc(COc2c(F)cccc2F)on1	inactive
Cc1cccc(C(=O)Nc2ccccc2N2CCN(c3ccc(F)cc3)CC2)c1	40% (active)
COc1ccccc1/C=C/C=N/n1c(-c2ccc(Cl)cc2Cl)n[nH]c1=S	inactive
C=CCc1cc(S(=O)(=O)c2ccc(O)c(CC=C)c2)ccc1O	69% (active)
Cc1ccc(OCc2cc(C(=O)N(C)CCc3ccccc3)no2)cc1C	inactive
